Compounds without any hit were thinned out: in the full panel of roughly 83,000, 20% have a hit.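 96-well plates, one dose, 48 hours. Percent growth reported; active if below 10.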 Unmarked numbers belong to inactive results. Active and inactive are the calls of the source.
Assays:
Assay in all cases: NCI-60 one-dose screen, 48 h (100 = growth as untreated, 0 = no growth, -100 = all killed)
NCI-H460 lung = conditions: 10 µM unless noted
A549/ATCC NSCLC = conditions: 10 µM unless noted
COLO 205 colon = conditions: 10 µM
K-562 leukemia = conditions: 10 µM unless noted
MALME-3M melanoma = conditions: 10 µM unless noted
RXF 393 renal = conditions: 10 µM unless noted
SF-295 CNS = conditions: 10 µM unless noted
UACC-257 melanoma = conditions: 10 µM unless noted
SK-MEL-5 melanoma = conditions: 10 µM unless noted
LOX IMVI melanoma = conditions: 10 µM unless noted
SK-MEL-2 melanoma = conditions: 10 µM unless noted
UO-31 renal = conditions: 10 µM unless noted
CAKI-1 renal = conditions: 10 µM unless noted
A498 renal = conditions: 10 µM unless noted
MOLT-4 leukemia = conditions: 10 µM
OVCAR-4 ovarian = conditions: 10 µM unless noted
OVCAR-3 ovarian = conditions: 10 µM unless noted
SW-620 colon = conditions: 10 µM unless noted
786-0 renal = conditions: 10 µM unless noted
HL-60(TB) leukemia = conditions: 10 µM unless noted

Row | SMILES | growth (NCI-H460 lung) | growth (A549/ATCC NSCLC) [%] | growth (COLO 205 colon) [%] | growth (K-562 leukemia) [%] | growth (MALME-3M melanoma) | growth (RXF 393 renal) | growth (SF-295 CNS) | growth (UACC-257 melanoma) | growth (SK-MEL-5 melanoma) | growth (LOX IMVI melanoma) | growth (SK-MEL-2 melanoma) | growth (UO-31 renal) | growth (CAKI-1 renal) | growth (A498 renal) | growth (MOLT-4 leukemia) [%] | growth (OVCAR-4 ovarian) [%] | growth (OVCAR-3 ovarian) | growth (SW-620 colon) | growth (786-0 renal) [%] | growth (HL-60(TB) leukemia)
1 | CCOc1cc(C=C(C#N)C#N)cc(Br)c1O | 102% | 102 | 103 | 75.2 | 106% | 121% | 110% | 107% | 105% | 97.1% | 102% | 88.9% | 92.7% | 96.4% | 85.5 | 103 | 98.8% | 106% | – | –
2 | O1[As]2O[As]3O[As]1O[As](O2)O3 | 3.94% (active) | 37.8 | – | – | -15% (active) | -47.6% (active) | 4.61% (active) | -22.1% (active) | -91.5% (active) | 0.399% (active) | -34.8% (active) | -7% (active) | -20.2% (active) | 2.98% (active) | 10.7 | 26.1 | -35.3% (active) | 4.74% (active) | 10.7 | 1.06% (active)
3 | c1cnc2c(c1)ccc1ncccc12 | 108% | 107 | 110 | 99.8 | 118% | – | 115% | 96.6% | 104% | 106% | – | 93.2% | 91.7% | 207% | 100 | 109 | 90.6% | 144% | 105 | 93.6%
4 | Cc1ccc2oc(=O)c3c(c2c1)OC(N)=C(C#N)C3c1ccco1 (stereo not given) | 105% | 97 | – | – | 99% | – | 98% | 96.6% | 101% | 96.8% | 112% | 77.7% | 91.3% | 105% | 107 | 114 | 104% | 101% | 102 | 113%
5 | O=C1NC2(CCNCC2)Nc2ccccc21 | 110% | 69.1 | – | – | 117% | 111% | 107% | 85.7% | 114% | 102% | 98.1% | 89.4% | – | 95.5% | 84.7 | 116 | 108% | 102% | 107 | 95.6%
6 | CCCCCN(CCCCC)CC(O)c1ccc(C)c(Cl)c1 (stereo not given) | 101% | 92.7 | 91.3 | 92.5 | 105% | – | 87% | 95.4% | 103% | 96.3% | 101% | 88.3% | 98.2% | 78.5% | 110 | 105 | – | 103% | 98.2 | 116%
7 | CC(C)CCC[C@@H](C)[C@H]1CC[C@H]2[C@@H]3CC=C4C[C@@H](OC(=O)Cc5ccc(N(CCCl)CCCl)cc5)CC[C@]4(C)[C@H]3CC[C@]12C | 97.8% | 112 | 117 | 90.4 | – | – | 119% | 103% | 95.8% | 104% | 94.6% | 90% | 97% | 132% | 99.8 | 114 | 112% | 109% | 96.7 | 86.9%
8 | N#CC1c2ccccc2C=CN1C(=O)c1ccc(N(CCCl)CCCl)cc1 (stereo not given) | 111% | 79 | 103 | 65.8 | 85.4% | 89.7% | 90.6% | 81.5% | 84% | 90.4% | 104% | 71% | 69.1% | 106% | 72.2 | 96.7 | 88.6% | 105% | 107 | 65.9%
9 | CC12CCC(=O)C=C1CCC1C2CCC2(C)C(C(=O)COC(=O)Cc3ccc(N(CCCl)CCCl)cc3)CCC12 (stereo not given) | 40.5% | – | 88.5 | 77.5 | 168% | – | 74.5% | – | 85% | 86.4% | 20.6% | 72.8% | 27.4% | 69.8% | 49.5 | 91 | 107% | 75.6% | 93.7 | 26.7%
10 | O=C(O)c1nn(Cc2ccc(Cl)cc2)c2ccccc12 | 105% | 102 | 111 | 104 | 113% | 123% | – | 93.1% | 97.2% | 101% | 114% | 95.7% | 106% | 96.5% | 111 | 100 | 132% | 105% | 108 | 103%
11 | CNC(=O)Oc1cc(C(C)C)ccc1Sc1ccc(C(C)C)cc1OC(=O)NC | 34.9% | 64.2 | 112 | 25.6 | 62.7% | 64.3% | 26.9% | 65.5% | 33.1% | 62.2% | 72.4% | 65.7% | 67% | 88.5% | 26.8 | 80.8 | 69.2% | 43.6% | 105 | 40.4%
12 | CC12CCC3C(CC=C4CC(O)CCC43C)C1C/C(=C\N1CCOCC1)C2=O (stereo not given) | 108% | – | 116 | 108 | 110% | 110% | 113% | 101% | 99.1% | 105% | 106% | 79.2% | 91% | – | 106 | 94.4 | 116% | 105% | 104 | 129%
13 | Cc1cc([N+](=O)[O-])c(Cl)cc1NS(=O)(=O)c1ccccc1 | 73.2% | – | 91.9 | 71 | 37.9% | 91.9% | 65.7% | – | 43.6% | 81.2% | 55.5% | 63.8% | 63.7% | 67.2% | 74.5 | 71.4 | 71.7% | 93.9% | 60.1 | 57.3%
14 | C=CCC1(CC)C(=O)NC(=S)NC1=O | 111% | 102 | 97.3 | 95.5 | 108% | 110% | 108% | 105% | 95.7% | 97.2% | 99.3% | 83.7% | 96.8% | 110% | 93.2 | 110 | 105% | 101% | 108 | 75.4%
15 | O=C(CCF)c1ccc(O)cc1 | – | 101 | 105 | 98.9 | 108% | 109% | 100% | 98.2% | 117% | 95% | 105% | 87% | – | – | 100 | 103 | 109% | – | 103 | 99.2%
16 | COc1cc(C2=NN(c3ccccc3)C(c3sc(N(CCCl)CCCl)nc3Cl)C2)cc(OC)c1OC (stereo not given) | 91.6% | 83 | 90.6 | 74.3 | 121% | 106% | 89.4% | 87.4% | 88.4% | 92.7% | 85.2% | 75.5% | 64% | 93.2% | 70.9 | 87.5 | 98.7% | 97.2% | 91.8 | 96.2%
17 | O=[N+]([O-])c1ccc2cnn(CSP(=S)(c3ccccc3)c3ccccc3)c2c1 | – | 73.3 | 101 | 19 | 55.3% | 70.1% | 96.3% | 86.3% | 56% | 65% | 98.2% | 58.9% | 81.5% | – | 44 | 73.1 | 71.6% | 31.7% | 88.3 | 35.2%
